Data: PubChem BioAssay AID652054 (National Center for Advancing Translational Sciences (NCATS), 2013)
The campaign covered roughly 360,000 compounds. About 9,100 (2.5%) were called active. Roughly 4% stayed inconclusive and do not appear here. The full list was thinned out, with actives kept by preference. A number with no mark means an inactive call. No stated cut-off is given here; in the data, active means max response below about -50%; inconclusive means no clear call, values can overlap the other calls; inactive means above that.

Target: D(3) dopamine receptor (Homo sapiens) (UniProt P35462)
Assay: qHTS of D3 Dopamine Receptor Antagonist: qHTS
Conditions: D3R cells, DiscoveRx beta-arrestin luminescence, antagonist mode; hits give low values
Excerpt: D3 DARs represent a very important target for the treatment of several neuropsychiatric disorders. Indeed, one of the most promising therapeutic applications for the D3 DAR is in the area of addiction and related disorders. […] These findings have been observed with a number of addictive substances including cocaine, amphetamine, nicotine, and alcohol. […] Antagonism of the D3 DAR may also be therapeutic in the treatment of schizophrenia or psychosis. […] Since the D3 DAR is expressed in areas of the CNS associated with the control of mood and emotion, it has been hypothesized that selective antagonism of the D3 DAR may be effective in treating psychosis without inducing the motor side effects typically seen with D2 DAR antagonists.
This part of the project aims to discover novel antagonist.
NIH Chemical Genomics Center [NCGC]
NIH Molecular Libraries Probe Centers Network [MLPCN]
Assay Submitter (PI): David Sibley, NINDS
Freshly passaged cells are plated in 1536 well white, solid bottom plates at a density of 1500 cells/well in 3microl of complete media. After an overnight incubation at 37 degrees C in 5% CO2, cells are loaded with 23nl of test compound from the compound library (as well as dopamine controls) using a 1536 pintool and incubated at 37 degrees C for 90 minutes. Two microliters of DiscoveRx reagent is then added to all cells, and they are incubated for an additional 30 - 60 minutes at room temperature. Following incubation, luminescence is measured on a ViewLux CCD-based luminometer reader using a 20 sec exposure time.
On the % scale 0 is the no-effect control and ±100 the full control effect.

Chain of D(3) dopamine receptor (Homo sapiens) (P35462 whole entry, looked up): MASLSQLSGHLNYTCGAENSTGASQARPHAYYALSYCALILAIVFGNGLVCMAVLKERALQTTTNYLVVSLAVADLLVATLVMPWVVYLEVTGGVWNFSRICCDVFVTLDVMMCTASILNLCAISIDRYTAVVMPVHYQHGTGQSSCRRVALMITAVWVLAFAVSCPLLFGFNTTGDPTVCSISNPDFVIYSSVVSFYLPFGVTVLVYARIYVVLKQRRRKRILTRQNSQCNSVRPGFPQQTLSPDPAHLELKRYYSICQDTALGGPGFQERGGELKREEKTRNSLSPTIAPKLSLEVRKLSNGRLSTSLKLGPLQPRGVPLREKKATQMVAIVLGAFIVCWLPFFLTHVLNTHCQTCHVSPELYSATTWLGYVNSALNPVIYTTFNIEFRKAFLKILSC

| Structure (SMILES) | max response, negative = inhibition |
| --- | --- |
| O=C1NC(=O)C(Cc2ccccc2)C(=O)N1 | 4.35% |
| Cc1nc2nc(C)c(CCC(=O)N3CCC4(CC3)OCCO4)c(C)n2n1 | -10.8% |
| O=c1[nH]c2ccccc2n1C1CCN(C(c2ccccc2)c2nnnn2Cc2ccccc2)CC1 (stereo not drawn) | 71.4% |
| CN1CCN(Cc2ccccc2C(F)(F)F)CC1 | -22.2% |
| CCOC(=O)[C@]12Cc3cc(OC)ccc3[C@H]1N(C(C)C)C(=O)c1ccccc12 | 0.502% |
| CC1CCC(N(C)C2CCN(C)CC2)CC1 (stereo not drawn) | -17.4% |
| Fc1ccc(N2CCN(Cc3ccc4c(c3)OCO4)CC2)cc1 | -111% (active) |
| CCOC(=O)CC(SP1(=S)OCC2(CCCCO2)C(C2CCCCO2)O1)C(=O)OCC (stereo not drawn) | 0.24% |
| COc1ccc(C(=O)C2CN(C)CC2C(=O)c2ccc(OC)cc2)cc1 (stereo not drawn) | -1.15% |
| CCOC(=O)C1CN(C)CCC1=O (stereo not drawn) | -50.3% (active) |
| COc1cccc(CN2CCCC(C(=O)c3ccccc3SC)C2)c1O (stereo not drawn) | -25.9% |
| CCOC(=O)C(O)(c1ccc(NC(=O)c2ccco2)c(OC)c1)C(F)(F)F (stereo not drawn) | 44% |
| Clc1cccc(Cl)c1Cl | -21.5% |
| CC(=O)OC1C2(CC3N4C(=O)C5(CO)SSC4(CC31O)C(=O)N5C)OC(C)C(C)(C)C2=O (stereo not drawn) | -98.1% (active) |
| CCN1CC2C3CCC(C)(O3)C2C1 (stereo not drawn) | -7.4% |
| Cc1cc2ccccn2c1C(C[N+](=O)[O-])c1c(F)cccc1Cl (stereo not drawn) | -52.4% (active) |
| COc1ccc(C2C=C(C)Oc3c2c(=O)oc2ccccc32)cc1OC (stereo not drawn) | 1.55% |

| Structure (SMILES) | max response, negative = inhibition |
| --- | --- |
| COc1ccccc1CN1CCN(C(=O)Cc2ccccc2)CC1 | -24% |
| O=C(CCN1CCCCC1)NCC(=O)Nc1ccc(Br)cc1C(=O)c1ccccc1 | -29.9% |
| COc1c(O)ccc2c1-c1c3c(cc4c1C(C2)N(C)CC4)OCO3 (stereo not drawn) | -20.5% |
| Cc1cccc(NC(=O)N2CC3CC(C2)c2cccc(=O)n2C3)c1 (stereo not drawn) | 8.44% |
| Cc1ccc(Cn2c(C)c3cnn(CC(=O)N4CCC5(CC4)OCCO5)c(=O)c3c2C)cc1 | 3.94% |
| O=C(Cc1ccccc1[N+](=O)[O-])N1CCN(Cc2ccc3c(c2)OCO3)CC1 | -4.07% |
| CN(C)CCN(CC1CCCN(Cc2ccccc2F)C1)C(=O)Cc1ccc(F)c(F)c1 (stereo not drawn) | -0.712% |
| CN1CCC(OC(=O)c2cccc(F)c2)CC1 | -13.8% |
| COC(=O)C1=C(c2ccc(OCc3ccccc3)cc2)C[C@@H]2CC[C@H]1N2C(=O)NCc1ccc(Cl)cc1 | -2.39% |
| Cc1cccc(-n2c(C)nc3cc(C(=O)N4CCC5(CC4)OCCO5)ccc32)c1 | -5.12% |
| COc1ccc2c(c1O)-c1cccc3c1[C@@H](C2)N(C)CC3 | -64.4% (active) |
| O=C(N/N=C/c1c(O)n(C2CC2)c(=S)[nH]c1=O)c1ccccc1 | -25.4% |
| Cc1nc2ccccn2c1P(=S)(N1CCCCC1)N1CCCCC1 | 12% |
| CC(C)CN1Cc2cc(N3CCCCC3)ccc2-n2nncc2C1 | -13.6% |
| O=C(COC(=O)Cc1ccccc1)Nc1ccc(F)cc1 | 6.49% |
| Cn1c(O)c(C(=Nc2ccc(F)cc2)c2ccccc2)c(=O)n(C)c1=O | -8.88% |
